Compound activity deposited in PubChem BioAssay by National Center for Advancing Translational Sciences (NCATS).
Hits are enriched below; roughly 2.4% of the tested compounds scored in any of these assays.
D2 ag-1: activates the human D2 dopamine receptor | P14416 | HEK293 T-REx D2 cells, calcium flux agonist mode | activation, % at 2 µM | actives 0.53% (n = 340,000) | AID 485358;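 active = activation over 3 SD above normal in the single-dose calcium agonist read, cut at about 30% in these data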; also: 0% is about no effect
Target sequence (P14416 whole entry, looked up): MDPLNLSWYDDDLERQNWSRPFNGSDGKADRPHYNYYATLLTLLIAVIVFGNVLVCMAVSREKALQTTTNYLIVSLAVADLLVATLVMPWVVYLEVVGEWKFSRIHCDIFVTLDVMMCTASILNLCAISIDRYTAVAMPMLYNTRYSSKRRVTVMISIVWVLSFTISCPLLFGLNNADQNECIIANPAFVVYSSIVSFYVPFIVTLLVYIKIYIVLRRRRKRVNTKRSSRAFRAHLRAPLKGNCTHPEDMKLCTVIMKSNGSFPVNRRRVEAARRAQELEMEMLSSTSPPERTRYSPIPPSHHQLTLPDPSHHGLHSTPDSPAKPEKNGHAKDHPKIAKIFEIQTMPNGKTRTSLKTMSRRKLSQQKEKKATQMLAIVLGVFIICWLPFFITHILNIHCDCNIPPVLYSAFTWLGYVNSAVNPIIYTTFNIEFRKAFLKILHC
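HEK293 Trex D2 cells, tetracycline-induced, o/n 30 C 5% CO2; no-wash Ca dye, RT 30–90 min; 10-cycle baseline, 23 nl cpd added, kinetic Ca read 180 s; agonist hits = positive Ca response.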
D2 PAM-1: positively modulates the human D2 dopamine receptor allosterically. HEK293 T-REx D2, calcium flux, EC20 dopamine potentiation. potentiation, % at 10 µM. actives 0.34% (n = 340,000). AID 485347. P14416;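 active = potentiation over 3 SD above the plate norm, cut at about 30% in these data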; also: 0% is about no effect
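Tetracycline-induced HEK293 T-REx cells force-coupled to calcium signalling expressed D2; compounds were pin-added after a 10 s baseline, read kinetically 180 s, then an EC20 dopamine challenge followed with a further 180 s calcium read.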
D2 ag-2: human D2 receptor agonism in beta-arrestin assay | AID 624465 | actives 0.084% (n = 360,000) | DiscoveRx PathHunter D2 beta-arrestin, luminescence, 90 min; 100% = 57 uM dopamine signal | activation, % (concentration not given with the values); in the data active = activation above about 40%
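DiscoveRx PathHunter D2 beta-arrestin cells (2,100/well) attached overnight, then compound-stimulated 90 min at 37 C in HBSS/10 mM HEPES/0.1% Tween-20 buffer; beta-galactosidase complementation read by luminescence after 1 h at ambient temperature. Dopamine 57 uM final (EC100) as control.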
D2 PAM-2: positive allosteric modulators of human D2 dopamine receptor; DiscoveRx D2 beta-arrestin cells, luminescence, 90 min; 100% = 57 uM dopamine signal; potentiation, % (no concentration beside the values); actives 0.23% (n = 360,000); AID 624464; in the data active = potentiation above about 50%
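D2 cells co-treated with compound plus 50 nM dopamine (EC20) for 90 min at 37 deg C to detect potentiation. Beta-arrestin recruitment was read as enzyme-fragment luminescence after 1 h at ambient temperature. Full response was set by 57 uM dopamine.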
D2 antag: D2 dopamine receptor (human) antagonism. P14416. AID 485344. inhibition, % at 10 µM. HEK293 TREx D2 cells, calcium flux, dopamine EC80. actives 2% (n = 340,000); in the data active = inhibition above about 30%; inactive = below that, where a call was filed; also: 0% is about no effect
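Compounds are added to dye-loaded, induced HEK293 T-REx cells coupled to calcium release via D2; after a 3 min kinetic read an EC80 dopamine stimulus is given and fluorescence is recorded for 3 more min.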
Starred values were filed as active, the others as inactive; ? = inconclusive; . = no result shown.

SMILES	D2 ag-1	D2 PAM-1	D2 ag-2	D2 PAM-2	D2 antag
C=C1C(=O)C=C[C@]2(C)C[C@@H]3OC(=O)[C@](C)(O)[C@H]3C[C@@H]12	0	-5	-2	-9	37*
CSc1nnc(CCNS(=O)(=O)c2ccccc2Br)n1C	1	-3	-2	-2	34*
COc1ccc(NC2c3ccccc3C(=O)N2c2ccccn2)cc1 (stereo unspecified)	-1	-4	-2	2	41*
Cc1ccc(NC2CCCN(C(=O)c3cccnc3)C2)cc1C (stereo unspecified)	0	14	3	-4	36*
CC(C)CNc1nc(NC(C)(C)C)nc(Oc2ccc(=O)n(-c3ccccc3)n2)n1	0	-2	.	.	.
Cc1ccc(CN(Cc2cccn2-c2nnc(N3CCCC3=O)s2)C(=O)Nc2ccccc2Cl)cc1	1	-16	.	.	.
Cc1ccc(NC(=O)c2cccs2)cc1NC(=O)c1cccnc1	.	.	-1	77*	.
CC1CCN(C(=O)c2ccc(Br)c(S(=O)(=O)N3CCOCC3)c2)CC1	0	-3	-2	-4	-15
C=CCNCCOCCSc1ccc(Cl)cc1	0	-20	6	-28	32*
Cc1ccc(N2CC(C(=O)N3CCC(C(=O)Nc4ccc(Br)cc4)CC3)CC2=O)cc1 (stereo unspecified)	3	3	2	-9	11
Cc1c(Br)c([N+](=O)[O-])nn1CC(=O)NC1CCCCCC1	-2	1	-2	-6	41*
CCCCOc1cccc(C(=O)N(Cc2ccc(N(C)C)cc2)C2CCS(=O)(=O)C2)c1 (stereo unspecified)	0	-12	.	.	.
CCN(C(=O)c1ccc2c(c1)OCO2)C1CCS(=O)(=O)C1 (stereo unspecified)	1	-18	-2	-15	39*
CC1(c2ccccc2Cl)NC(=O)N(CC(=O)Nc2ccc(N3CCCCC3)cc2)C1=O (stereo unspecified)	1	-8	-3	1	35*
O=S(=O)(Nc1cccc(S(=O)(=O)N2CCOCC2)c1)c1cccs1	32*	-11	-2	-4	10
Cc1ccc2cccc(NC(=S)NC(=O)c3ccccc3)c2n1	0	33*	-3	-13	4
O=S(=O)(N/N=C/c1ccc(N2CCOCC2)cc1)c1ccc(Br)cc1	0	31*	-2	-8	2
COCCNCC1C(Oc2ccc(Cl)cc2)C(=O)N1c1ccccc1C (stereo unspecified)	1	-34	1	-23	50*
CCC(Oc1ccccc1)C(=O)Nc1ccccc1OCc1cc(=O)n2ccccc2n1 (stereo unspecified)	-1	0	.	.	.
OC(CNCc1ccccc1)c1ccccc1 (stereo unspecified)	1	-12	-4	-6	6
CCOC(=O)C1C(=O)C=C(/C=C/c2ccc(N(C)C)cc2)CC1c1ccccc1 (stereo unspecified)	52*	-10	1	4	33*
Cc1cccc(CSCCNC(=O)CSCc2ccc([N+](=O)[O-])cc2)c1	0	-4	0	-21	-14
O=C(Nc1ccccc1SC(=O)c1ccccc1)c1ccccc1	.	.	15	-12	.
COc1cccc(CNC(=O)CSC2=Nc3ccccc3C3=NC(C)C(=O)N23)c1OC (stereo unspecified)	-4	7	.	.	.
Clc1ccc(N=C2SCC3CCCCN23)cc1 (stereo unspecified)	0	-18	-2	-4	6
SMILES	D2 ag-1	D2 PAM-1	D2 ag-2	D2 PAM-2	D2 antag
Clc1ccc(-c2csc(=Nc3ccccc3)n2Cc2ccc3c(c2)OCO3)cc1	0	20	.	.	.
COc1cccc(NC(=O)CCSc2nc(-c3ccco3)cc(C(F)(F)F)n2)c1	1	-3	.	.	.
CCc1nn(CC(=O)NCCCN2CCc3ccccc3C2)c(=O)c2cc3sccc3n12	-1	-29	-6	-8	79*
O=C(Cn1nnc(-c2ccc3c(c2)OCO3)n1)NCc1ccccc1	1	-3	2	-1	-4
COc1ccc(-c2[nH]ncc2CN2CCC(C(=O)c3ccc(F)cc3)CC2)cc1	0	-23	-4	-26	83*
O=C1c2ccc([N+](=O)[O-])cc2S(=O)(=O)N1Cc1ccccc1	-1	20	?	72*	16
Cc1ccc(-n2nc(CO)c(C(=O)NCCCCc3ccccc3)n2)cc1	1	-2	.	.	.
CCOC(=O)c1cccc(NC(=O)CN2C(=O)c3ccccc3Sc3ncccc32)c1	0	-2	.	.	.
COc1nc(OC)nc(N2CCC(C(=O)NCC3CCCCC3)CC2)n1	-1	14	0	-4	-5
O=C(CSCC(=O)NC1CC1)Nc1ccc2ccccc2c1	1	-21	0	-29	35*
Cn1c(N)c(C(=O)COC(=O)C2Cc3ccccc3CN2S(C)(=O)=O)c(=O)n(C)c1=O (stereo unspecified)	.	.	0	-8	.
Cc1ccc(OCC(=O)Nc2ccc3nc(SCC(=O)N4CCOCC4)sc3c2)cc1C	0	-9	.	.	.
CCC(C)NC(=O)CN1C(=O)COc2ccc(S(=O)(=O)N3CCOCC3)cc21 (stereo unspecified)	0	-9	-1	3	44*
C=CCc1cccc2cc(C(=O)NCCc3c(C)[nH]c4c(C)cccc34)c(=O)oc12	0	-4	.	.	.
Cc1sc2ncn(CC(=O)NCc3ccccn3)c(=O)c2c1S(=O)(=O)N1CCOCC1	0	49*	1	-6	-2
Cc1cc(C)n(-c2nc3ccccc3n3nnnc23)n1	-1	33*	0	-2	4
CN1C(=O)c2ccccc2Sc2ccc(NC(=O)N3CCN(c4ccc(F)cc4)CC3)cc21	-1	1	.	.	.
Cn1c(NCC(O)c2ccccc2)nc2c1c(=O)n(Cc1ccc(Cl)c(Cl)c1)c(=O)n2C (stereo unspecified)	.	.	2	54*	.
CCCSCCCNC(=O)c1cc2n(n1)CCCN(Cc1ccc(C)cc1)C2=O	0	-1	.	.	.
CCCCC(=O)Nc1ccc(OCc2cc(=O)n3ccc(C)cc3n2)cc1	1	-3	.	.	.
O=C(NCc1ccc2c(c1)OCO2)C(=O)NCC1CCCO1 (stereo unspecified)	0	4	-3	-7	10
COc1ccc(OC2CCN(C(=O)Nc3ccc(C)cc3)CC2)cc1	1	-13	-8	-21	50*
O=C(CN(CCCN1CCOCC1)C(=O)Cn1nnc(-c2ccc(F)cc2)n1)NC1CCCCC1	1	-10	-4	-14	1
CCC(C)(C)NC(=O)CN(Cc1ccc2c(c1)OCO2)C(=O)CCC(=O)Nc1cc(C)ccn1	0	13	-5	-8	42*
COc1cccc(C(=O)NC2CC3CCCC(C2)N3Cc2ccc(C)cc2)c1 (stereo unspecified)	-1	-18	-2	-82	77*
